Laboratory results reported in article PMC5540273 (PLoS ONE, 2017).

test system: PFTAIRE2; conditions: concentration: 1 μM, replicates: in singlicate; n = 1
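Further: KINOMEscan kinase panel screen.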

SMILES | %Inh [%]
COc1ccc(Nc2nccc(N3CCC(NS(=O)(=O)c4ccc(NC(C)=O)cc4)C3)n2)cc1 (centres unmarked) [GSK1379729] | 17
CCn1c(-c2nonc2N)nc2ccccc21 [SB-693162/GW549034] | 0
COc1cccc(-n2cnc3c(N)ncnc32)c1 [SKF-97416] | 0
O=C(Nc1n[nH]c2nc(-c3ccccc3)c(Cl)cc12)C1CC1 [SB-734909] | 0
Cc1nnc(-c2ccc3ncn(-c4ccc(S(C)=O)cc4)c3c2)o1 (centres unmarked) | 12
CCC(=O)c1c(-c2ccccc2)c2cc(Cl)ccc2c(=O)n1Cc1cc(S(C)(=O)=O)n(CC(F)F)n1 | 0
Cc1ccc(-c2ccc3c(ccc4sc5c(c43)NC[C@@H](C)N=C5N(C)C)n2)cn1 | 0
Cc1nnc(-c2ccc(C)c(-c3ccc(C(=O)O)cc3)c2)o1 [GW608005] | 11
Fc1cccc(CSc2nnc(-c3ccc4c(c3)CCO4)o2)c1 | 10
O=C(NCCNc1ccnc(Nc2ccc(F)cc2)n1)Nc1ccc2c(c1)OCO2 [GSK1379882] | 25
CN(C)c1cc(-c2ccc3c(N)n[nH]c3c2)nc(N)n1 [GSK2219329] | 0
COc1cc2nccc(Nc3cccc(Oc4ccccc4)c3)c2cc1OC.Cl [GW284543] | 31
COc1ccc(-n2cnc3c(N)ncnc32)cc1 [SKF-97236] | 20
CCCNC(=O)Nc1ccc(Oc2ncnc3ccn(C)c23)cc1 | 10
COc1ccc(-c2cc3c(C)nc(N)nc3n([C@H]3CC[C@H](O)CC3)c2=O)cn1 | 0
COc1cc2ncn(-c3cc(OCCCc4ccccc4)c(C(N)=O)s3)c2cc1OC [GSK205189] | 8
CCc1ccc(-c2ccc3c(c2)-c2nn(C)cc2S(=O)(=O)N3C)cc1 | 0
Nc1n[nH]c2ncc(-c3ccccc3)cc12 [SB-517081] | 7
COc1ccc(CNC(=O)NC2CCN(c3ccnc(Nc4ccc(F)cc4)n3)C2)cc1 (centres unmarked) [GSK1379706] | 0

SMILES | %Inh [%]
Cc1nn2c(=O)cc(N3CCOCC3)nc2n1Cc1cccc(Cl)c1Cl [GSK2342769] | 0
Cn1c(=O)c(F)c(Nc2ccc(I)cc2F)c2c(=O)n(OC[C@H](O)CO)cnc21 | 2
COC(=O)c1c(-c2ccccc2)c2cc(C)ccc2c(=O)n1Cc1ccccc1 | 0
Nc1ncnc2c1ncn2-c1ccc(Cl)cc1 [AH2635] | 0
COc1cccc(C2=C(N(C)c3ccccc3)C(=O)NC2=O)c1 [SB-334865] | 0
COc1cc(Nc2nccc(N3CCC(NC(=O)C4COc5ccccc5O4)C3)n2)cc(OC)c1OC (centres unmarked) [GSK1379761] | 2
COC(=O)c1c(-c2ccccc2)c2cc(Br)ccc2c(=O)n1Cc1ccc(NC(=O)CCC(=O)O)cc1 | 17
Nc1ncnc2c1ncn2-c1cccc2ccccc12 [SKF-97184] | 0
COc1ccc(-c2cc3c(C)nc(N)nc3n([C@H]3CC[C@H](OCCO)CC3)c2=O)cn1 | 0
CCC(=O)c1c(-c2ccccc2)c2cc(Cl)ccc2c(=O)n1Cc1cc(S(C)(=O)=O)n(CC(N)=O)n1 | 0
Nc1nc(N)c2nc(-c3ccccc3)[nH]c2n1 [SKF-12778] | 6
FC(F)(F)c1ccc(-c2ncn(CCCN3CCOCC3)c2-c2ccncc2)cc1 [SB-217780] | 40
COc1cc(OC)cc(-c2cc3cnc(N)nc3nc2NC(=O)NC(C)(C)C)c1 | 0
O=C(Nc1ccc2c(c1)OCO2)NC1CCN(c2ccnc(NCc3ccc(F)cc3)n2)CC1 [GSK1379859] | 10
O=C(NCc1cccs1)c1cc(C(=O)c2c(Cl)cccc2Cl)c[nH]1 [GW823670] | 0
COc1cc2nccc(Nc3ccc(OCc4ccc(NC(C)=O)cc4)cc3)c2cc1OC.Cl [GW440135] | 77
COc1cc2ncn(-c3cc(OCc4ccncc4Br)c(C(N)=O)s3)c2cc1OC [GW854278] | 0
CCn1c(-c2ccoc2)nc2cnccc21 [SB-733887] | 15

test system: T1, PFTK1; conditions: concentration: 1 μM, replicates: in singlicate; n = 1
T1 construct: gene CDK14

SMILES | %Inh [%]
COc1ccc(Nc2nccc(N3CCC(NS(=O)(=O)c4ccc(NC(C)=O)cc4)C3)n2)cc1 (centres unmarked) [GSK1379729] | 20
CCn1c(-c2nonc2N)nc2ccccc21 [SB-693162/GW549034] | 17
COc1cccc(-n2cnc3c(N)ncnc32)c1 [SKF-97416] | 0
O=C(Nc1n[nH]c2nc(-c3ccccc3)c(Cl)cc12)C1CC1 [SB-734909] | 6
Cc1nnc(-c2ccc3ncn(-c4ccc(S(C)=O)cc4)c3c2)o1 (centres unmarked) | 14
CCC(=O)c1c(-c2ccccc2)c2cc(Cl)ccc2c(=O)n1Cc1cc(S(C)(=O)=O)n(CC(F)F)n1 | 0
Cc1ccc(-c2ccc3c(ccc4sc5c(c43)NC[C@@H](C)N=C5N(C)C)n2)cn1 | 0
Cc1nnc(-c2ccc(C)c(-c3ccc(C(=O)O)cc3)c2)o1 [GW608005] | 0
Fc1cccc(CSc2nnc(-c3ccc4c(c3)CCO4)o2)c1 | 0
O=C(NCCNc1ccnc(Nc2ccc(F)cc2)n1)Nc1ccc2c(c1)OCO2 [GSK1379882] | 0
CN(C)c1cc(-c2ccc3c(N)n[nH]c3c2)nc(N)n1 [GSK2219329] | 11
COc1cc2nccc(Nc3cccc(Oc4ccccc4)c3)c2cc1OC.Cl [GW284543] | 2
COc1ccc(-n2cnc3c(N)ncnc32)cc1 [SKF-97236] | 17
CCCNC(=O)Nc1ccc(Oc2ncnc3ccn(C)c23)cc1 | 0
COc1ccc(-c2cc3c(C)nc(N)nc3n([C@H]3CC[C@H](O)CC3)c2=O)cn1 | 0
COc1cc2ncn(-c3cc(OCCCc4ccccc4)c(C(N)=O)s3)c2cc1OC [GSK205189] | 34
CCc1ccc(-c2ccc3c(c2)-c2nn(C)cc2S(=O)(=O)N3C)cc1 | 9
Nc1n[nH]c2ncc(-c3ccccc3)cc12 [SB-517081] | 10
COc1ccc(CNC(=O)NC2CCN(c3ccnc(Nc4ccc(F)cc4)n3)C2)cc1 (centres unmarked) [GSK1379706] | 1

SMILES | %Inh [%]
Cc1nn2c(=O)cc(N3CCOCC3)nc2n1Cc1cccc(Cl)c1Cl [GSK2342769] | 91.7
Cn1c(=O)c(F)c(Nc2ccc(I)cc2F)c2c(=O)n(OC[C@H](O)CO)cnc21 | 0
COC(=O)c1c(-c2ccccc2)c2cc(C)ccc2c(=O)n1Cc1ccccc1 | 2
Nc1ncnc2c1ncn2-c1ccc(Cl)cc1 [AH2635] | 17
COc1cccc(C2=C(N(C)c3ccccc3)C(=O)NC2=O)c1 [SB-334865] | 20
COc1cc(Nc2nccc(N3CCC(NC(=O)C4COc5ccccc5O4)C3)n2)cc(OC)c1OC (centres unmarked) [GSK1379761] | 26
COC(=O)c1c(-c2ccccc2)c2cc(Br)ccc2c(=O)n1Cc1ccc(NC(=O)CCC(=O)O)cc1 | 0
Nc1ncnc2c1ncn2-c1cccc2ccccc12 [SKF-97184] | 1
COc1ccc(-c2cc3c(C)nc(N)nc3n([C@H]3CC[C@H](OCCO)CC3)c2=O)cn1 | 0
CCC(=O)c1c(-c2ccccc2)c2cc(Cl)ccc2c(=O)n1Cc1cc(S(C)(=O)=O)n(CC(N)=O)n1 | 11
Nc1nc(N)c2nc(-c3ccccc3)[nH]c2n1 [SKF-12778] | 9
FC(F)(F)c1ccc(-c2ncn(CCCN3CCOCC3)c2-c2ccncc2)cc1 [SB-217780] | 0
COc1cc(OC)cc(-c2cc3cnc(N)nc3nc2NC(=O)NC(C)(C)C)c1 | 0
O=C(Nc1ccc2c(c1)OCO2)NC1CCN(c2ccnc(NCc3ccc(F)cc3)n2)CC1 [GSK1379859] | 14
O=C(NCc1cccs1)c1cc(C(=O)c2c(Cl)cccc2Cl)c[nH]1 [GW823670] | 55
COc1cc2nccc(Nc3ccc(OCc4ccc(NC(C)=O)cc4)cc3)c2cc1OC.Cl [GW440135] | 0
COc1cc2ncn(-c3cc(OCc4ccncc4Br)c(C(N)=O)s3)c2cc1OC [GW854278] | 0
CCn1c(-c2ccoc2)nc2cnccc21 [SB-733887] | 0
